Among all 170,000 compounds or so, about 900 (0.53%) were called active.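 Rule for the calls: active = relative growth at most 50% at the other temperature and 20+ points below 30 °C, or under 10% at both; inactive = the rest, inconclusive results apart.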 Many of the other results were omitted from the sample, so actives are more common in it than they were.

Data on 45 molecules can be found in PubChem BioAssay AID720641 (ICCB-Longwood Screening Facility, Harvard Medical School, 2013).

The nature of this experiment: S. aureus growth inhibition at 42 and 30 °C, primary screen, LtaS inhibitor project, RN4220, two temperatures (AID 720641). The conditions noted are these: OD600, 20 h, 42 °C, stronger effect = lower value.

In the case of `CC1CCCCN1S(=O)(=O)CCNC(=O)c1ccccc1` (stereo not given), the relative growth is 85.7% (inactive). The relative growth (measured here: growth at 30 °C) was 88.4%.

On to `CN(C)S(=O)(=O)c1ccc(C(=O)Nc2nnc(C3CC3)o2)cc1`, for which the relative growth was 78.8% (inactive). Further, the relative growth (measured here: growth at 30 °C) is 59.5%.

Take `c1ccc2cc3cnccc3cc2c1`: the relative growth was 3.61% (active). For the same molecule, the relative growth (measured here: growth at 30 °C) was 2.36%.

Take `CC(=O)Oc1cccc2c1OC(C)(C)C2`: the relative growth was 117% (inactive). Further, the relative growth (measured here: growth at 30 °C) was determined as 99.9%.

Take `Cc1ccc2nc(COC(=O)Cn3[nH]c(=O)c4ccccc4c3=O)cc(=O)n2c1`: the relative growth is 78.6% (inactive). Also, the relative growth (measured here: growth at 30 °C) amounted to 90.7%.

As for `CCOC(=O)c1cnc2c(F)cc(F)cc2c1N1CCOCC1`, the relative growth is 118% (inactive). Further, where the note is “measured here: growth at 30 °C”, the relative growth stood at 104%.

Consider `O=C(Nc1ccc(Cl)c(Cl)c1)Nc1ccnn1C1CCCCC1`, for which the relative growth was -0.5% (active). Moreover, the relative growth (measured here: growth at 30 °C) worked out at -0.69%.

Take `Cc1ccc(Nc2nc3ccccc3nc2-n2nc(C)cc2C)c(Cl)c1`: the relative growth was 102% (inactive). Moreover, for the setting “measured here: growth at 30 °C”, the relative growth came to 86.6%.

`COC(=O)c1ccc2c(c1)NC(=O)C(C)N2` (stereo not given): the relative growth is 95.5% (inactive). Moreover, the relative growth (measured here: growth at 30 °C) was found to be 65.5%.

For the molecule `N#CCSc1ccccc1NC(=O)CN1CCc2sccc2C1c1cccs1` (stereo not given), the relative growth was 94.4% (inactive). Moreover, for the setting “measured here: growth at 30 °C”, the relative growth came to 87%.

For the molecule `CSCc1nnc(NC(=O)c2ccc(S(=O)(=O)N3CCCCC3C)cc2)o1` (stereo not given), the relative growth is 0.19% (active). Further, the relative growth (measured here: growth at 30 °C) turned out to be -0.08%.

As to `CC1CCCCN1C(=O)c1ccc(Br)cc1` (stereo not given), the relative growth was 99.9% (inactive). Moreover, under “measured here: growth at 30 °C”, the relative growth came to 91.1%.

Regarding `CCCNc1ncnc2onc(-c3ccc(F)cc3)c12`, the relative growth was 90.2% (inactive). Also, for the setting “measured here: growth at 30 °C”, the relative growth stood at 91%.

Take `COC(=O)C(N)c1ccccc1` (stereo not given): the relative growth was 68.2% (inactive). The relative growth (measured here: growth at 30 °C) worked out at 90.3%.

In the case of `CCc1ccc2[nH]c(=O)c(CN(Cc3ccco3)C(=S)NCC(C)C)cc2c1`, the relative growth is 84% (inactive). The relative growth (measured here: growth at 30 °C) came to 74.7%.

Regarding `CCN1CCCC1CNC(=O)c1nnc(Cc2ccccc2OC)o1` (stereo not given), the relative growth was 79.5% (inactive). For the setting “measured here: growth at 30 °C”, the relative growth was found to be 88.3%.

Take `Cc1nc(/N=C(/N)NC(=O)Cc2ccccc2)nc2ccccc12`: the relative growth is 93.2% (inactive). For the same molecule, for the setting “measured here: growth at 30 °C”, the relative growth is 87.1%.

As to `CC(NC(=O)CN1CCc2sccc2C1c1cccs1)c1ccc2c(c1)OCCO2` (stereo not given), the relative growth was 116% (inactive). Further, for the setting “measured here: growth at 30 °C”, the relative growth worked out at 98.8%.

Consider `O=C(Oc1ccc(Cl)cc1)c1csc(C2COc3ccccc3O2)n1` (stereo not given), for which the relative growth was 92.8% (inactive). In addition, where the note is “measured here: growth at 30 °C”, the relative growth stood at 92.7%.

`Cc1cnc(C(=O)OCc2cc(=O)n3ccsc3n2)cn1`: the relative growth is 86.6% (inactive). Further, the relative growth (measured here: growth at 30 °C) is 101%.

As to `O=C(COc1ccccc1)NC(C(=O)O)C12CC3CC(CC(C3)C1)C2` (stereo not given), the relative growth is 112% (inactive). Where the note is “measured here: growth at 30 °C”, the relative growth came out at 83.1%.

For `O=C(Nc1c[nH]c2ccccc12)NC1CCCC1`, the relative growth is 103% (inactive). The relative growth (measured here: growth at 30 °C) was found to be 62.5%.

With `CSc1ccc(Cl)c(C(=O)OCC(=O)N2CCC(C)CC2)c1`, the relative growth was 102% (inactive). Moreover, under “measured here: growth at 30 °C”, the relative growth came out at 82%.

For the molecule `CCn1nc(-c2cccs2)cc1C(=O)N(C)C`, the relative growth was 105% (inactive). In addition, the relative growth (measured here: growth at 30 °C) was 86.8%.

On to `O=C(NCCc1ccccc1)c1ccc(C(=O)c2ccccc2)o1`, for which the relative growth was 99.2% (inactive). The relative growth (measured here: growth at 30 °C) stood at 94.2%.

With `Cc1ccc2nc(Nc3ccccc3)cc(C)c2c1`, the relative growth is 75.4% (inactive). In addition, the relative growth (measured here: growth at 30 °C) came to 74.3%.

With `CSc1nc(C)cc(=O)[nH]1`, the relative growth was 139% (inactive). Where the note is “measured here: growth at 30 °C”, the relative growth turned out to be 90.7%.

For the molecule `Oc1c(Cl)cc(Cl)cc1C1Nc2cc(C(F)(F)F)ccc2-n2cccc21` (stereo not given), the relative growth was 5.2% (active). Further, the relative growth (measured here: growth at 30 °C) was 6.75%.

On to `c1ccc2c(c1)CC(Nc1ccc3cn[nH]c3c1)C2`, for which the relative growth is 1.74% (active). The relative growth (measured here: growth at 30 °C) is 1.83%.

Regarding `Cc1ccc(CNCc2cccn2-c2sc(C)c(C)c2C(=O)O)cc1`, the relative growth is 87.6% (inactive). For the same molecule, for the setting “measured here: growth at 30 °C”, the relative growth amounted to 76.5%.

In the case of `O=C(Nc1ccncc1)c1cccc(COc2ccc3ccccc3c2)c1`, the relative growth is 1.11% (active). Moreover, the relative growth (measured here: growth at 30 °C) was 2.67%.

Take `COc1ccc(/C=C/C(=O)N2CCCC2)cc1OC`: the relative growth is 81.4% (inactive). Besides, the relative growth (measured here: growth at 30 °C) is 88.8%.

On to `CCCNS(=O)(=O)c1ccc(N2CCCCS2(=O)=O)cc1`, for which the relative growth is 101% (inactive). Moreover, for the setting “measured here: growth at 30 °C”, the relative growth came to 93.7%.

In the case of `CC(C)n1c(CCC(=O)O)ccc1-c1ccc(F)cc1`, the relative growth was 126% (inactive). Also, for the setting “measured here: growth at 30 °C”, the relative growth was 97.4%.

Consider `CCOC(=O)OC(C)OC(=O)C1N2C(=O)C(NC(=O)[C@H](N)c3ccccc3)C2SC1(C)C` (stereo not given in full), for which the relative growth was -1.14% (active). Further, the relative growth (measured here: growth at 30 °C) stood at -0.8%.

For the molecule `CC(=O)Nc1ccc2c(c1)CN(C1CCCCC1)CO2`, the relative growth is 90.6% (inactive). Further, where the note is “measured here: growth at 30 °C”, the relative growth was 87.6%.

Take `CC1CCCCN1S(=O)(=O)c1ccc(F)c(C(=O)Nc2ccccc2C(F)(F)F)c1` (stereo not given): the relative growth was 98.5% (inactive). For the same molecule, the relative growth (measured here: growth at 30 °C) was 90%.

As to `Cc1onc(-c2ccccc2)c1C(=O)Nc1cccc(C(F)(F)F)c1`, the relative growth was 113% (inactive). Moreover, the relative growth (measured here: growth at 30 °C) was 87.3%.

Take `CCN(Cc1ccccc1)C(=O)c1cc2sccc2n1Cc1ccccc1`: the relative growth was 108% (inactive). Also, the relative growth (measured here: growth at 30 °C) was 88.4%.

For the molecule `CCOc1ccc(C(=O)N2CCC(Cc3ccccc3)CC2)cc1`, the relative growth is 122% (inactive). The relative growth (measured here: growth at 30 °C) was found to be 75.5%.

As for `CC(=O)Nc1nc(C)c(Cc2ccccc2)c(=O)[nH]1`, the relative growth is 106% (inactive). Also, the relative growth (measured here: growth at 30 °C) was 86.1%.

With `c1ccc(-c2nc3ccccc3nc2N2CCCC2)cc1`, the relative growth was 97.9% (inactive). Besides, the relative growth (measured here: growth at 30 °C) came out at 98.8%.

For `CC1=CC(=O)C=CC1=N/C(=N\S(=O)(=O)c1ccc(C)cc1)c1ccccc1`, the relative growth was 104% (inactive). For the same molecule, the relative growth (measured here: growth at 30 °C) was determined as 57.7%.

For `CS(=O)(=O)NCCNc1cc(-c2ccccc2)nc2ccccc12`, the relative growth was 99.5% (inactive). For the same molecule, the relative growth (measured here: growth at 30 °C) stood at 72.5%.

Take `COCCCn1c(C)cc(C(=O)CSc2ncnc3ccccc23)c1C`: the relative growth is 136% (inactive). Besides, the relative growth (measured here: growth at 30 °C) was 92.1%.
